From PubChem BioAssay (NCI)
Compounds without any hit were thinned out: in the full panel of roughly 79,000, 15% have a hit. Calls of active or inactive are those of the source. Rule as the data show it: active = growth inhibition above about 70%; inactive = the rest.

Experiments:
[1] = NCI Yeast Anticancer Drug Screen. Data for the mlh1 strain (AID 171);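 also: 0% = growth of vehicle-treated control cultures of the same strain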; conditions: S. cerevisiae mlh1 strain growth inhibition, stronger effect = higher value
Procedure, shortened: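 Growth of the mutant yeast strain after compound exposure, expressed as inhibition relative to vehicle-only controls.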

[2] = NCI Yeast Anticancer Drug Screen. Data for the sgs1 strain (AID 173);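 also: 0% = growth of vehicle-only control cultures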; conditions: S. cerevisiae sgs1 mutant, stronger effect = higher value
Procedure, shortened: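 Growth of a yeast strain bearing a defined genetic alteration is measured after compound treatment. Inhibition is expressed relative to vehicle-only controls.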

[3] = NCI Yeast Anticancer Drug Screen. Data for the mlh1 rad18 strain (AID 175); conditions: S. cerevisiae mlh1 rad18 strain growth inhibition, stronger effect = higher value
Procedure, shortened: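 Read-out is yeast growth inhibition, calculated against vehicle-only controls. The compound was applied to a strain engineered with DNA damage repair alterations.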

[4] = NCI Yeast Anticancer Drug Screen. Data for the rad18 strain (AID 177); conditions: S. cerevisiae rad18 mutant growth inhibition, stronger effect = higher value
Procedure, shortened: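 Growth of the mutant yeast strain after compound exposure, normalised to vehicle-only cultures.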

[5] = NCI Yeast Anticancer Drug Screen. Data for the rad52 strain (AID 147);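 also: 0% = growth of vehicle-treated control cultures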; conditions: S. cerevisiae rad52 mutant growth inhibition, stronger effect = higher value
Procedure, shortened: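 Compounds are applied to a genetically defined yeast strain lacking normal DNA damage repair, and inhibition of growth is expressed relative to cultures given vehicle only.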

[6] = NCI Yeast Anticancer Drug Screen. Data for the wt1 strain (AID 149);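 also: 0% = growth of vehicle-treated wt1 cultures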; conditions: S. cerevisiae wt1 strain (SPY 50644) growth inhibition, stronger effect = higher value
Procedure, shortened: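 Each compound is tested on wt1 yeast and the loss of growth versus vehicle gives the inhibition value.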

[7] = NCI Yeast Anticancer Drug Screen. Data for the rad50EPP+ strain (AID 151);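 also: 0% = growth of vehicle-treated control cultures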; conditions: S. cerevisiae rad50 mutant strain, stronger effect = higher value
Procedure, shortened: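 Compounds were applied to the rad50EPP+ yeast strain, which bears a defined DNA repair alteration, and growth inhibition was determined relative to vehicle-treated cultures.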

[8] = NCI Yeast Anticancer Drug Screen. Data for the rad50 strain (AID 155);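 also: 0% = growth of vehicle-only cultures of the same strain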; conditions: S. cerevisiae rad50 strain growth inhibition, stronger effect = higher value
Procedure, shortened: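 Vehicle-treated cultures provide the reference for the growth inhibition reported for compound-exposed, repair-deficient yeast.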

[9] = NCI Yeast Anticancer Drug Screen. Data for the mec2-1 strain (AID 157); conditions: S. cerevisiae mec2-1 strain, stronger effect = higher value
Procedure, shortened: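 Strain: mec2-1 (DNA repair/cell cycle alteration). Compound exposure, then growth measured; inhibition expressed relative to vehicle.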

[10] = NCI Yeast Anticancer Drug Screen. Data for the rad14 strain (AID 159);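 also: 0% = growth of vehicle-treated control cultures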; conditions: S. cerevisiae rad14 strain growth inhibition, stronger effect = higher value
Procedure, shortened: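 Inhibition of growth is reported for a repair-deficient yeast mutant following compound treatment, calculated relative to cultures that received vehicle.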

[11] = NCI Yeast Anticancer Drug Screen. Data for the sgs1 mgt1 strain (AID 161);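 also: 0% = growth of cultures given vehicle only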; conditions: S. cerevisiae sgs1 mgt1 strain, stronger effect = higher value
Procedure, shortened: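 Genetically altered yeast, compound exposure, growth inhibition relative to vehicle.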

[12] = NCI Yeast Anticancer Drug Screen. Data for the CLN2oe strain (AID 163);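 also: 0% = growth of vehicle-only control cultures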; conditions: S. cerevisiae CLN2oe strain, stronger effect = higher value
Procedure, shortened: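 Growth of a genetically modified yeast strain is measured after compound exposure and compared with cultures given vehicle alone.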

[13] = NCI Yeast Anticancer Drug Screen. Data for the cln2 rad14 strain (AID 165);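 also: 0% = growth equal to vehicle treated cultures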; conditions: S. cerevisiae cln2 rad14 strain, stronger effect = higher value
Procedure, shortened: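 Compounds are applied to the cln2 rad14 yeast strain, and growth is then compared with that of vehicle-treated cultures to give inhibition.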

[14] = NCI Yeast Anticancer Drug Screen. Data for the bub3 strain (AID 167); conditions: S. cerevisiae bub3 mutant strain, stronger effect = higher value
Procedure, shortened: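 Mutant yeast screening strain plus compound; vehicle-treated cultures serve as the 0% inhibition reference.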

[15] = NCI Yeast Anticancer Drug Screen. Data for the wt2 strain (AID 169); conditions: S. cerevisiae wt2 strain growth inhibition, stronger effect = higher value
Procedure, shortened: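 This strain belongs to a panel of yeast strains with defined genetic alterations in DNA damage repair or cell cycle control. Compounds are applied, and growth inhibition is measured against vehicle-treated cultures.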

[16] = at 5.0 µM (retest, dose inferred, filed as 0.5)
[17] = at 50.0 µM (retest, dose inferred, filed as 5.0)

Measured: growth inhibition

CC1OCC2OC(C)OC(C3C4=C(CC(C)(C)CC4=O)OC4=C3C(=O)CC(C)(C)C4)C2O1 (stereo unspecified)
active: [3]; at 50.0 µM 80.7% | [4]; at 33.0 µM 78% | [4]; at 100.0 µM 91%
inactive: [1]; at 1.2 µM 1% | [1]; at 3.7 µM 2% | [1]; at 11.0 µM 4% | [1]; at 33.0 µM 8% | [1]; at 100.0 µM 25% | [2]; at 1.2 µM -2% | [2]; at 3.7 µM 1% | [2]; at 11.0 µM 9% | [2]; at 33.0 µM 32% | [2]; at 100.0 µM 65% | [3]; [16] 9% | [3]; [17] 46% | [4]; at 1.2 µM 3% | [4]; at 3.7 µM 18% | [4]; at 11.0 µM 43%

NCCNc1ccc(NCCN)c2c1C(=O)c1c(O)ccc(O)c1C2=O
inactive: [5]; at 1.2 µM 24% | [5]; at 100.0 µM 63% | [6]; at 1.2 µM 0% | [6]; at 3.7 µM 9% | [6]; at 11.0 µM 7% | [7]; at 1.2 µM 30% | [7]; at 3.7 µM 62% | [7]; at 100.0 µM 66% | [8]; at 1.2 µM 20% | [8]; at 50.0 µM 29.6% | [8]; at 100.0 µM 65% | [9]; at 1.2 µM -10% | [9]; at 3.7 µM 18% | [9]; [16] 14% | [9]; at 11.0 µM 13% | [9]; at 50.0 µM 67.5% | [9]; at 100.0 µM 68% | [10]; at 1.2 µM -4% | [10]; at 3.7 µM 5% | [10]; at 11.0 µM 18% | [10]; at 100.0 µM 68% | [11]; [16] 17% | [11]; at 50.0 µM 65% | [12]; at 1.2 µM 28% | [12]; at 3.7 µM 20% | [12]; at 11.0 µM 32% | [12]; at 100.0 µM 52% | [13]; [16] 21% | [13]; at 50.0 µM 64.5% | [14]; at 1.2 µM 0% | [14]; at 3.7 µM 23% | [14]; [16] 11% | [14]; at 11.0 µM 5% | [14]; at 50.0 µM 60% | [14]; at 100.0 µM 62% | [15]; at 1.2 µM -15% | [15]; at 3.7 µM 2% | [15]; at 11.0 µM 44% | [15]; at 100.0 µM 52% | [1]; at 1.2 µM 2% | [1]; at 3.7 µM 20% | [1]; at 11.0 µM 20% | [1]; at 100.0 µM 66% | [2]; at 1.2 µM 11% | [2]; at 3.7 µM 42% | [2]; at 11.0 µM 40% | [2]; at 100.0 µM 63% | [3]; [16] 14% | [3]; at 50.0 µM 46% | [4]; at 1.2 µM 4% | [4]; at 3.7 µM 18% | [4]; at 11.0 µM 8% | [4]; at 100.0 µM 61%
active: [5]; at 3.7 µM 83% | [5]; at 11.0 µM 88% | [5]; at 33.0 µM 85% | [6]; at 33.0 µM 82% | [6]; at 100.0 µM 76% | [7]; at 11.0 µM 82% | [7]; at 33.0 µM 87% | [8]; at 3.7 µM 78% | [8]; [16] 73% | [8]; at 11.0 µM 87% | [8]; at 33.0 µM 85% | [8]; [17] 84% | [9]; at 33.0 µM 87% | [9]; [17] 84% | [10]; at 33.0 µM 88% | [11]; [17] 77% | [12]; at 33.0 µM 82% | [13]; [17] 77% | [14]; at 33.0 µM 85% | [14]; [17] 70% | [15]; at 33.0 µM 80% | [1]; at 33.0 µM 86% | [2]; at 33.0 µM 86% | [3]; [17] 82% | [4]; at 33.0 µM 85%
